# Experimental data reported in PubChem BioAssay.
# Unmarked numbers belong to inactive results. Where a call stands in place of a potency, no number is given. For some of these results: Potency and affinity values are given separately. The source made the active and inactive calls. Unless noted, no rule for the calls is given here.
# Tests used:
# [1] = antimalarial activity against Dd2 strain (AID 2302;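 active = growth inhibition above 50% at the single 2 µM test dose, taken to imply half-maximal potency below 2 µM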); conditions: P. falciparum Dd2 in RBCs, LDH growth readout, 72 h; at 2 µM; stronger effect = higher value
# [2] = HepG2 cytotoxicity, primary screen, cytotoxicity control for P. falciparum antimalarial project, cell-based, ATP luminescence (AID 2303;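 active = inhibition above 50%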); conditions: HepG2 viability, 24-48 h, at 10 µM, stronger effect = higher value
# [3] = biological target: L-lactate dehydrogenase (Plasmodium falciparum (isolate CDC / Honduras)) (UniProt Q27743); test: PfLDH activity inhibition – cell lysate, 3D7 strain, counter-screen for P. falciparum growth inhibition project (AID 2304); conditions: P. falciparum 3D7 crude extract, LDH APAD/NBT absorbance; at 2 µM; stronger effect = higher value
# [4] = inhibition of 3D7 malaria parasite growth – strain 3D7 (AID 2306); conditions: P. falciparum 3D7 erythrocytic growth, LDH absorbance, 72 h; at 2 µM; stronger effect = higher value
# [5] = biological target: Calcium-dependent protein kinase 1 (Plasmodium falciparum (isolate 3D7)) (UniProt P62344); test: PfCDPK1 kinase inhibitors, biochemical, TCAMS library (AID 1159585; cut-off not given, nearly all actives have IC50 up to about 0.98 µM;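 also: inhibitors leave more ATP so luminescence rises with inhibition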); conditions: recombinant PfCDPK1, Kinase-Glo ATP depletion luminescence
# [6] = biological target: Plasmodium falciparum protein kinase 6 (PK6, PF3D7_1337100) (UniProt Q8IDW1); test: PfPK6 kinase inhibitors, biochemical, TCAMS library (AID 1159586); conditions: recombinant PfPK6, Kinase-Glo ATP depletion luminescence
# [7] = biological target: Protein kinase 7 (PK7), Plasmodium falciparum 3D7 (PF3D7_0213400) (UniProt Q7YTF7); test: inhibition of Plasmodium PK7 catalytic activity – biochemical, TCAMS antimalarial set, Kinase-Glo luminescence (AID 1159587); conditions: recombinant PfPK7, Kinase-Glo ATP depletion luminescence
# [8] = biological target: Calcium-dependent protein kinase 4 (Plasmodium falciparum (isolate 3D7)) (UniProt Q8IBS5); test: PfCDPK4 kinase inhibitors, biochemical, TCAMS library (AID 1159588; cut-off not given, nearly all actives have IC50 up to about 0.91 µM); conditions: recombinant PfCDPK4, Kinase-Glo ATP depletion luminescence
# Chain of Calcium-dependent protein kinase 4 (Plasmodium falciparum (isolate 3D7)) (Q8IBS5 whole entry, looked up): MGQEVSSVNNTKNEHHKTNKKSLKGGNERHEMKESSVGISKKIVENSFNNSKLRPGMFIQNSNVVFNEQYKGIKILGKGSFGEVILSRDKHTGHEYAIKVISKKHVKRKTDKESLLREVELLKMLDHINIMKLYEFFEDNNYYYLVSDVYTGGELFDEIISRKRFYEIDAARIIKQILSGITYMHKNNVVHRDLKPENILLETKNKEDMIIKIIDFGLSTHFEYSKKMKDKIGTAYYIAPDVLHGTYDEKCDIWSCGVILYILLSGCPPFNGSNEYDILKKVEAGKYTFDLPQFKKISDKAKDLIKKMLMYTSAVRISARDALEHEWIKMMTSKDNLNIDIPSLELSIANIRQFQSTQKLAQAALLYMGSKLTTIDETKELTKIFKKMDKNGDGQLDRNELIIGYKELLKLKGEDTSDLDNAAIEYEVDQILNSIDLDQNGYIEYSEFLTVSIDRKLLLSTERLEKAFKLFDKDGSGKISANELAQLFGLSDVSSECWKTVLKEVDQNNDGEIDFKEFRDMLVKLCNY
# Chain of Protein kinase 7 (PK7), Plasmodium falciparum 3D7 (PF3D7_0213400) (Q7YTF7 1-343): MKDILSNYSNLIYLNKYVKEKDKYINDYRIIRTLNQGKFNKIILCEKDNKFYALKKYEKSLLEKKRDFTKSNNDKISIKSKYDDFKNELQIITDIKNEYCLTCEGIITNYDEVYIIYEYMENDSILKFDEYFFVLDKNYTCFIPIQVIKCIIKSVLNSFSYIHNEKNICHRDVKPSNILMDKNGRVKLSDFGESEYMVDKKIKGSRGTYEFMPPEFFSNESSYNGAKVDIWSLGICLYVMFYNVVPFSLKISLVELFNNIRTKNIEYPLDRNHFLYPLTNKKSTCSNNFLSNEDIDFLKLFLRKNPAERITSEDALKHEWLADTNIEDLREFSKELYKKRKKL
# Chain of Plasmodium falciparum protein kinase 6 (PK6, PF3D7_1337100) (Q8IDW1 1-305): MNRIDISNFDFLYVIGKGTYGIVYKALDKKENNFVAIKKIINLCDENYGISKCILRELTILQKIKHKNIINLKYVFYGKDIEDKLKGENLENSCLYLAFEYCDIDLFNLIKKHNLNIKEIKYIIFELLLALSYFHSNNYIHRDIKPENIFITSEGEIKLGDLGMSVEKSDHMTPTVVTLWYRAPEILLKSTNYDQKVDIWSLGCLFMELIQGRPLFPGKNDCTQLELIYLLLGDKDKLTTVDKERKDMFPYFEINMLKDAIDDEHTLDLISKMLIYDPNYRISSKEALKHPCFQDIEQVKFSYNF
# Chain of L-lactate dehydrogenase (Plasmodium falciparum (isolate CDC / Honduras)) (Q27743 whole entry, looked up): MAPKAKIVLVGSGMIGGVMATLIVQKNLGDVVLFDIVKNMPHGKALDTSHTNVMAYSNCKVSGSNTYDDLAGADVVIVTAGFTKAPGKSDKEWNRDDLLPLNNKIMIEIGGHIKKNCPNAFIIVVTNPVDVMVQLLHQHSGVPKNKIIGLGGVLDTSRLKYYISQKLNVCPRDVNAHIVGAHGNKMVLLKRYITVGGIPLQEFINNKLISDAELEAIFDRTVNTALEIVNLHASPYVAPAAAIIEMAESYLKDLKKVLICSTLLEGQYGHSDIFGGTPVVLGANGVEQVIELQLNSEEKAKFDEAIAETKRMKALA
# Chain of Calcium-dependent protein kinase 1 (Plasmodium falciparum (isolate 3D7)) (P62344 whole entry, looked up): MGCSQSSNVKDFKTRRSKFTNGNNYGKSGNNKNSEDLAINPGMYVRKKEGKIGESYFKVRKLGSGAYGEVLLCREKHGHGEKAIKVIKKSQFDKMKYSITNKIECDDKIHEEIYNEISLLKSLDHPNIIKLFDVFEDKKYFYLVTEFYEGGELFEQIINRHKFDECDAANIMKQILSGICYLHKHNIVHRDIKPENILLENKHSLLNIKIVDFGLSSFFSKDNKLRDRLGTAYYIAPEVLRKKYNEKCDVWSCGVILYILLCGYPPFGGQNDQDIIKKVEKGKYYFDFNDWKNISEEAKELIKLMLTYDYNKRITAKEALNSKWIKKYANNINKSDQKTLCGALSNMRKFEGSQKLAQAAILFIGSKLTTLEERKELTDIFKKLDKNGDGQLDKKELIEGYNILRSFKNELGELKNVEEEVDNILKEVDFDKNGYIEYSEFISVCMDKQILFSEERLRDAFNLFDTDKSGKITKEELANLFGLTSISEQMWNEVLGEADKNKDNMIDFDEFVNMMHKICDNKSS
SMILES,growth inhibition [1],inhibition [2],inhibition [3],growth inhibition [4],outcome [5],outcome [6],outcome [7],outcome [8]
CC=CC1CCNC(C(O)c2ccnc3ccc(OC)cc23)C1 (stereo not drawn),1%,-2%,3%,91% (active),inactive,inactive,inactive,inactive
CC(C)(C)OC(=O)N1CCN(c2ccccc2NC(=O)c2cccc(C(F)(F)F)c2Oc2ccc(F)cc2)CC1,9%,3%,-8%,100% (active),inactive,inactive,inactive,inactive
Cc1nnc2c(NC(=O)NC(C)C)cc3cc(-c4ccc(CN5CCCCC5)cc4)ccc3n12,8%,70% (active),1%,87% (active),inactive,inactive,inactive,inactive
COc1ccc(Cc2cnc3nc(N)nc(N)c3c2C)cc1,96% (active),65% (active),-2%,90% (active),inactive,inactive,inactive,inactive
Cc1cc(NC(=O)NCCN2CCC(NC(=O)c3ccc(Cl)cc3)CC2)c2ccccc2n1,54% (active),-4%,-2%,90% (active),inactive,inactive,inactive,inactive
CCc1ccc(-c2nc3cc(NC(=O)c4ccc([N+](=O)[O-])o4)ccc3o2)cc1,80% (active),4%,3%,97% (active),inactive,inactive,inactive,inactive
Cc1cc(N[C@@H](Cc2ccccc2)C(=O)NCc2cccc(F)c2)nc(NCCCOC(C)C)n1,94% (active),10%,-2%,101% (active),inactive,inactive,inactive,inactive
O=C(Nc1cccc(CN2CCCN(Cc3ccc(O)cc3)CC2)c1)c1ccc(-c2ccccc2)cc1,93% (active),33%,-8%,100% (active),inactive,inactive,inactive,inactive
COc1cc2nc(N3CCC(NC(=O)c4cccc(N(C)C)c4)CC3)nc(N)c2cc1OC,0%,6%,1%,98% (active),inactive,inactive,inactive,inactive
CC(C)Oc1cc2c(cc1NS(=O)(=O)c1ccc(-c3ccc(Cl)cc3)cc1F)CCN(C)CC2,2%,29%,-1%,88% (active),inactive,inactive,inactive,inactive
CN(C)CCN(C)Cc1cccc(-c2cccc(NC(=O)c3cccc(C#N)c3)c2)c1,10%,-4%,-1%,92% (active),inactive,inactive,inactive,inactive
CC(N)(Cc1ccc(O)cc1)c1nn[nH]n1 (stereo not drawn),2%,7%,4%,93% (active),inactive,inactive,inactive,inactive
Cc1cc2c(cc1C(F)(F)F)N(C(=O)Nc1cccc(C(=O)NC3CCN(Cc4ccccc4)CC3)c1)CC2,-5%,19%,-2%,91% (active),inactive,inactive,inactive,inactive
Nc1ccc2[nH]cc(C3CCN(CC4CCC(NC(=O)/C=C/c5ccccc5Cl)CC4)CC3)c2n1 (stereo not drawn),45%,7%,-3%,100% (active),inactive,inactive,inactive,inactive
CN(C)CCC1CCN(CCS(=O)(=O)c2cccc(Nc3ccc(-c4ccsc4)cn3)c2)CC1,6%,49%,0%,97% (active),inactive,inactive,inactive,inactive
O=C(N[C@@H](Cc1ccccc1)C(=O)NC1CCCCC1)c1ccc(O)c(-c2ccc(Cl)c(Cl)c2)c1,99% (active),-5%,1%,98% (active),inactive,inactive,inactive,inactive
Cc1cc(NN=Cc2ccccc2[N+](=O)[O-])c2cc(C(F)(F)F)ccc2n1,39%,-5%,1%,97% (active),inactive,inactive,inactive,inactive
CCCCNCc1ccc(-c2nc(CN(CCCn3ccnc3)C(=O)C3COc4ccccc4O3)cs2)cc1 (stereo not drawn),8%,6%,-4%,93% (active),inactive,inactive,inactive,inactive
N#Cc1ccc2c(c1)CCN(CCCn1c(-c3ccc4ccccc4c3)nc3ccncc31)CC2,97% (active),38%,4%,102% (active),inactive,inactive,inactive,inactive
COc1ccc2ccccc2c1CNCCCCCCNCc1c(OC)ccc2ccccc12,35%,99% (active),-2%,101% (active),inactive,inactive,inactive,inactive
Cc1cc(NC(=O)Nc2ccc3ccn(C)c3c2)c2ccccc2n1,69% (active),11%,-1%,102% (active),inactive,inactive,inactive,inactive

SMILES,growth inhibition [1],inhibition [2],inhibition [3],growth inhibition [4],outcome [5],outcome [6],outcome [7],outcome [8]
Cc1nc2c(=O)sc3ccccc3c2n1Cc1ccccc1,26%,-1%,1%,95% (active),inactive,inactive,inactive,inactive
O=[N+]([O-])c1cccc(C=NNc2ccnc3ccc(C(F)(F)F)cc23)c1,35%,-6%,-2%,96% (active),inactive,inactive,inactive,inactive
Oc1ccc2nc(NCCCc3ccccc3)nc(NCCCc3ccccc3)c2c1,93% (active),5%,-3%,101% (active),inactive,inactive,inactive,inactive
C=CCn1c(=N)c(C(=O)NC2CCCCC2)cc2c(=O)n3cccc(C)c3nc21,58% (active),0%,4%,92% (active),inactive,inactive,inactive,inactive
COc1cccc2c(NN=Cc3ccccc3F)ccnc12,37%,6%,1%,96% (active),inactive,inactive,inactive,inactive
CN1CCC(N2CCN(Cc3ccc(-c4cccc(-c5nc6ccccc6[nH]5)c4)cc3)CC2)CC1,100% (active),48%,-1%,99% (active),inactive,inactive,inactive,inactive
CC(C)(C)c1ccc(O)c(CNC2CCCCC2)c1,98% (active),5%,-2%,100% (active),inactive,inactive,inactive,inactive
O=C(Nc1cccc(-c2ccc(-c3nc4ccc(F)cc4[nH]3)cc2)c1)c1csnn1,31%,22%,0%,94% (active),inactive,inactive,inactive,inactive
O=C1Nc2cccc3c2C1(CCCCCN1CCC(c2c[nH]c4ccncc24)CC1)CCC3 (stereo not drawn),3%,8%,6%,95% (active),inactive,inactive,inactive,inactive
Cc1cc(Nc2ccncc2)n2nc(C)c(-c3ccccc3Cl)c2n1,93% (active),2%,4%,99% (active),inactive,inactive,inactive,inactive
COc1ccc(-c2ccc(CNC(=O)c3ccc(Cl)cc3)c(F)c2)cc1CN1CCCN(C)CC1,48%,25%,-5%,99% (active),inactive,inactive,inactive,inactive
COc1ccc2ncc(C#N)c(CCN3C[C@H](CNCc4ccccc4)[C@H](O)C3)c2n1,24%,3%,4%,91% (active),inactive,inactive,inactive,inactive
CC1(C)N=C(N)N=C(N)N1O,1%,7%,-5%,93% (active),inactive,inactive,inactive,inactive
O=C(Nc1ccc2nc3n(c(=O)c2c1)CCCCC3)C(=O)N1CCN(c2ccc(F)cc2)CC1,86% (active),10%,-1%,93% (active),inactive,inactive,inactive,inactive
COc1cc(Nc2ccnc3ccc(C(F)(F)F)cc23)cc(OC)c1OC,100% (active),15%,1%,101% (active),inactive,inactive,inactive,inactive
COc1cccc(Nc2nc(Nc3cccc(C#N)c3)cc(C(F)(F)F)n2)c1,45%,15%,3%,99% (active),inactive,inactive,inactive,inactive
O=C(N[C@H]1CCN(CCc2ccc(O[C@H]3CCNC3)cc2)C1)c1ccc(Cl)c(Cl)c1,5%,18%,-3%,96% (active),inactive,inactive,inactive,inactive
Cn1c(=N)n(CC(=O)OCc2ccc(OCc3ccccc3)cc2)c2ccccc21,74% (active),5%,-5%,100% (active),inactive,inactive,inactive,inactive
COc1ccc(CCNCCCCCNCCCc2ccc(Cl)cc2)cc1OC,2%,24%,2%,101% (active),inactive,inactive,inactive,inactive
COc1ccc(S(=O)(=O)NCC2CCCN(CCCCCNC(=O)/C=C/c3ccc(Cl)c(Cl)c3)C2)cc1 (stereo not drawn),1%,53% (active),1%,81% (active),inactive,inactive,inactive,inactive
